Results filed as inconclusive are left out. Entries that show only a call come without a potency. The source made the active and inactive calls. Calls follow the shape of the dose curve; as a rule, active = well fitted inhibition curve with a large enough effect; inconclusive = small, poorly fitted or top-dose-only effect; inactive = flat fitted curve, though single readings scatter.
Potency is read from the fitted curve at half-maximal effect.

Dual specificity protein kinase CLK4 (Homo sapiens), sequence (Q9HAZ1 whole entry, looked up): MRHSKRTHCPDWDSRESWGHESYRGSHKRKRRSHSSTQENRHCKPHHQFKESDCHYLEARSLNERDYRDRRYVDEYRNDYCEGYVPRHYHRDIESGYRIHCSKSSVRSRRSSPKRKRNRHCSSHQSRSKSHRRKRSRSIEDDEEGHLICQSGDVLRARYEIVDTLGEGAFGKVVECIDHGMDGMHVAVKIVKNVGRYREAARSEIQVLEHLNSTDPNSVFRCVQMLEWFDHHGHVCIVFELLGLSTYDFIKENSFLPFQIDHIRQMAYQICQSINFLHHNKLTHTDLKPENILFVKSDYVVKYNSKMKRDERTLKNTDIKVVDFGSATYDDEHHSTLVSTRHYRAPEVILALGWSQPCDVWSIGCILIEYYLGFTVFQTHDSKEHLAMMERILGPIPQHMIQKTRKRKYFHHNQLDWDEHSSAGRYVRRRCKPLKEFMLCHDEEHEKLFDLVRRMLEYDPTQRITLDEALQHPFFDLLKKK

The target of the first assay is Dual specificity protein kinase CLK4 (Homo sapiens) (UniProt Q9HAZ1). The experiment in a line: qHTS Assay for Inhibitors of CDC-like Kinase 4 (Kinase-Glo Assay) (AID 1770). Also: nearly all actives have a fitted effect of over 65% in size. Conditions: recombinant Clk4, Kinase-Glo ATP depletion luminescence; series mostly up to 66.7 µM. In short, it runs like this:
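Luminescent ATP-depletion read-out (Kinase-Glo) after 4.5 h room-temperature reaction of Clk4 (25 nM final) with RS peptide (100 uM) and ATP (1 uM), pH 7.5 Tris buffer with MgCl2 and DTT.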
For `CN(C)Cc1ccccc1-c1cc(N(C)Cc2ccco2)ncn1`, the Potency result was “inactive”.
For the compound `c1cncc(-c2cncnc2NC2CCNCC2)c1`, the Potency result is “inactive”.
As for `Cn1cc(-c2nc3cnc(Oc4ccccc4)nc3n(C)c2=O)c2ccccc21`, the Potency result was “inactive”.
Regarding `CN(C)c1ncc2nc(-c3ccccc3)c(=O)n(-c3ccccc3)c2n1`, the Potency entry is “inactive”.
Turning to `CN1CCN(c2ncc3nc(-c4cc(F)cc(F)c4)c(=O)n(C4CC4)c3n2)CC1`, the Potency entry was “inactive”.
`O=c1c(-c2ccc(F)cc2)nc2cnc(N3CCNCC3)nc2n1Cc1ccc(F)cc1`: the Potency entry is “inactive”.
On the same count and under the same terms, under `O=c1c(-c2cc(F)cc(F)c2)nc2cncnc2n1-c1ccccc1` stands “inactive”; under `CN(Cc1ccco1)c1ncncc1-c1ccccc1Cl`, “inactive”; under `O=c1cnc2cnc(N3CCOCC3)nc2n1CCc1ccccc1`, 7.08 µM (active).
On the same count and under the same terms, under `CN1CCN(c2ncncc2-c2ccc(C(=O)N(C)C)cc2)CC1` stands “inactive”; under `CC(=O)NCCNc1ncncc1-c1ccccc1C`, “inactive”.
Regarding `COCCn1c(=O)cnc2cnc(Oc3ccccc3)nc21`, the Potency result is “inactive”.
As for `COCCn1c(=O)c(-c2ccc(Cl)cc2)nc2cnc(Oc3cccc(Cl)c3)nc21`, the Potency entry was “inactive”.
With `COc1ccc(CNc2ccnc(-c3ccc4c(c3)OCO4)n2)c(OC)c1`, the Potency result was “inactive”.
As to `COc1ncc2nc(-c3cc(F)cc(F)c3)c(=O)n(C)c2n1`, the Potency result is “inactive”.
As for `COc1cccc(Nc2ncc3nc(-c4ccccc4)c(=O)n(Cc4cccs4)c3n2)c1`, the Potency result is “inactive”.
For the compound `COc1ccc(-c2nc3cnc(N4CCN(C)CC4)nc3n(Cc3ccc(F)cc3)c2=O)cc1`, the Potency result is “inactive”.
With `COCCn1c(=O)c(-c2cc(F)cc(F)c2)nc2cnc(N3CCOCC3)nc21`, the Potency entry was “inactive”.
In the case of `CN(C)c1ncnc2ccc(-c3cccnc3)cc12`, the Potency was 7.94 µM (active).
As for `CCNc1ncc2nc(-c3cn(C)c4ccccc34)c(=O)n(Cc3cccc(OC)c3)c2n1`, the Potency result was “inactive”.
For the compound `COc1ccc(Oc2ncc3nc(C)c(=O)n(-c4ccccc4)c3n2)cc1`, the Potency entry is “inactive”.
Take `CN(C)Cc1ccccc1-c1nc(NCc2cccs2)c2ccccc2n1`: the Potency entry is “inactive”.
Consider `CN(Cc1ccco1)c1ncncc1-c1cccc(C#N)c1`, for which the Potency result was “inactive”.
Same read-out and setting: under `O=c1c(-c2ccc(F)cc2)nc2cnc(N3CCOCC3)nc2n1Cc1cccs1` stands “inactive”.
Regarding `CCNc1ncc2nc(-c3ccc(Cl)cc3)c(=O)n(C[C@H]3CCCO3)c2n1`, the Potency result was “inactive”.
Regarding `COc1ccc(-n2c(=O)c(-c3cccs3)nc3cnc(N(C)C)nc32)cc1`, the Potency entry was “inactive”.
Consider `Cn1cc(-c2nc3cnc(Oc4ccccc4)nc3n(C3CC3)c2=O)c2ccccc21`, for which the Potency result is “inactive”.
On to `O=c1c(-c2cccs2)nc2cnc(N3CCOCC3)nc2n1Cc1ccc(F)cc1`, for which the Potency entry was “inactive”.
With `O=c1c(-c2ccc(F)cc2)nc2cnc(Nc3ccccc3)nc2n1C[C@H]1CCCO1`, the Potency result was “inactive”.
Turning to `O=c1c(-c2cc(F)cc(F)c2)nc2cncnc2n1Cc1ccccc1`, the Potency result is “inactive”.
In the case of `c1ccc(Nc2cc(-c3ccoc3)ncn2)cc1`, the Potency entry is “inactive”.
Consider `COc1ccc(Oc2ncc3nc(-c4cn(C)c5ccccc45)c(=O)n(C4CC4)c3n2)cc1`, for which the Potency result is “inactive”.
The same measure, in the same setting: under `COCCNc1ncncc1-c1c(C)noc1C` stands “inactive”; under `Cc1noc(C)c1-c1ccc2ncnc(Nc3ccc(F)cc3)c2c1`, 4.47 µM (active); under `O=c1c(-c2cccs2)nc2cnc(N3CCOCC3)nc2n1Cc1cccs1`, “inactive”.
Consider `Cc1noc(C)c1-c1ccc2ncnc(N(C)C)c2c1`, for which the Potency was 7.08 µM (active).
On the same count and under the same terms, under `CC(=O)NCCNc1ncnc2ccc(-c3c(C)noc3C)cc12` stands 7.08 µM (active); under `CN(C)c1ncc2nc(-c3cn(C)c4ccccc34)c(=O)n(C[C@H]3CCCO3)c2n1`, “inactive”; under `CN1CCN(c2ncc3nc(-c4ccc(Cl)cc4)c(=O)n(Cc4cccs4)c3n2)CC1`, “inactive”.
Take `CN(Cc1ccco1)c1ncncc1-c1ccoc1`: the Potency result is “inactive”.

Another assay shares this target. The experiment in a line: qHTS Assay for Inhibitors of CDC-like Kinase 4 (ADP-Glo Assay) (AID 1771). Also: nearly all actives have a fitted effect of over 70% in size. Conditions: recombinant CLK4, ADP-Glo luminescence; series mostly up to 80 µM. In short, it runs like this:
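25 nM Clk4, 100 uM RS peptide, 1 uM ATP (final); 2 mM MgCl2, 0.5 mM EGTA, 2.5 mM DTT, 0.01% Triton X-100; 1 hr RT. ADP-Glo readout: ATP depletion 45 min, conversion/luciferase 30 min, luminescence.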
On to `CN(C)Cc1ccccc1-c1cc(N(C)Cc2ccco2)ncn1`, for which the Potency entry is “inactive”.
On to `c1cncc(-c2cncnc2NC2CCNCC2)c1`, for which the Potency result was “inactive”.
Regarding `Cn1cc(-c2nc3cnc(Oc4ccccc4)nc3n(C)c2=O)c2ccccc21`, the Potency result was “inactive”.
In the case of `CN(C)c1ncc2nc(-c3ccccc3)c(=O)n(-c3ccccc3)c2n1`, the Potency result was “inactive”.
Turning to `CN1CCN(c2ncc3nc(-c4cc(F)cc(F)c4)c(=O)n(C4CC4)c3n2)CC1`, the Potency result is “inactive”.
For the compound `O=c1c(-c2ccc(F)cc2)nc2cnc(N3CCNCC3)nc2n1Cc1ccc(F)cc1`, the Potency entry was “inactive”.
As for `O=c1c(-c2cc(F)cc(F)c2)nc2cncnc2n1-c1ccccc1`, the Potency result was “inactive”.
Turning to `CN(Cc1ccco1)c1ncncc1-c1ccccc1Cl`, the Potency entry was “inactive”.
As to `O=c1cnc2cnc(N3CCOCC3)nc2n1CCc1ccccc1`, the Potency was 7.94 µM (active).
With `CN1CCN(c2ncncc2-c2ccc(C(=O)N(C)C)cc2)CC1`, the Potency result was “inactive”.
Turning to `CC(=O)NCCNc1ncncc1-c1ccccc1C`, the Potency entry was “inactive”.
Consider `COCCn1c(=O)cnc2cnc(Oc3ccccc3)nc21`, for which the Potency result is “inactive”.
Consider `COCCn1c(=O)c(-c2ccc(Cl)cc2)nc2cnc(Oc3cccc(Cl)c3)nc21`, for which the Potency result is “inactive”.
With `COc1ccc(CNc2ccnc(-c3ccc4c(c3)OCO4)n2)c(OC)c1`, the Potency result was “inactive”.
Regarding `COc1ncc2nc(-c3cc(F)cc(F)c3)c(=O)n(C)c2n1`, the Potency entry was “inactive”.
As to `COc1cccc(Nc2ncc3nc(-c4ccccc4)c(=O)n(Cc4cccs4)c3n2)c1`, the Potency entry was “inactive”.
Still for that read-out and setting: under `COc1ccc(-c2nc3cnc(N4CCN(C)CC4)nc3n(Cc3ccc(F)cc3)c2=O)cc1` stands “inactive”.
For `COCCn1c(=O)c(-c2cc(F)cc(F)c2)nc2cnc(N3CCOCC3)nc21`, the Potency entry was “inactive”.
As for `CN(C)c1ncnc2ccc(-c3cccnc3)cc12`, the Potency is 7.08 µM (active).
With `CCNc1ncc2nc(-c3cn(C)c4ccccc34)c(=O)n(Cc3cccc(OC)c3)c2n1`, the Potency result was “inactive”.
Consider `COc1ccc(Oc2ncc3nc(C)c(=O)n(-c4ccccc4)c3n2)cc1`, for which the Potency result was “inactive”.
In the case of `CN(C)Cc1ccccc1-c1nc(NCc2cccs2)c2ccccc2n1`, the Potency result was “inactive”.
With `CN(Cc1ccco1)c1ncncc1-c1cccc(C#N)c1`, the Potency entry was “inactive”.
Same read-out and setting: under `O=c1c(-c2ccc(F)cc2)nc2cnc(N3CCOCC3)nc2n1Cc1cccs1` stands “inactive”; under `CCNc1ncc2nc(-c3ccc(Cl)cc3)c(=O)n(C[C@H]3CCCO3)c2n1`, “inactive”; under `COc1ccc(-n2c(=O)c(-c3cccs3)nc3cnc(N(C)C)nc32)cc1`, “inactive”.
Regarding `Cn1cc(-c2nc3cnc(Oc4ccccc4)nc3n(C3CC3)c2=O)c2ccccc21`, the Potency entry was “inactive”.
Same read-out and setting: under `O=c1c(-c2cccs2)nc2cnc(N3CCOCC3)nc2n1Cc1ccc(F)cc1` stands “inactive”; under `O=c1c(-c2ccc(F)cc2)nc2cnc(Nc3ccccc3)nc2n1C[C@H]1CCCO1`, “inactive”; under `O=c1c(-c2cc(F)cc(F)c2)nc2cncnc2n1Cc1ccccc1`, “inactive”.
Turning to `c1ccc(Nc2cc(-c3ccoc3)ncn2)cc1`, the Potency result is “inactive”.
On to `COc1ccc(Oc2ncc3nc(-c4cn(C)c5ccccc45)c(=O)n(C4CC4)c3n2)cc1`, for which the Potency entry is “inactive”.
For the compound `COCCNc1ncncc1-c1c(C)noc1C`, the Potency result is “inactive”.
Regarding `Cc1noc(C)c1-c1ccc2ncnc(Nc3ccc(F)cc3)c2c1`, the Potency is 6.31 µM (active).
On the same count and under the same terms, under `O=c1c(-c2cccs2)nc2cnc(N3CCOCC3)nc2n1Cc1cccs1` stands “inactive”; under `Cc1noc(C)c1-c1ccc2ncnc(N(C)C)c2c1`, 4.47 µM (active); under `CC(=O)NCCNc1ncnc2ccc(-c3c(C)noc3C)cc12`, 6.31 µM (active).
For the compound `CN(C)c1ncc2nc(-c3cn(C)c4ccccc34)c(=O)n(C[C@H]3CCCO3)c2n1`, the Potency entry was “inactive”.
Same read-out and setting: under `CN1CCN(c2ncc3nc(-c4ccc(Cl)cc4)c(=O)n(Cc4cccs4)c3n2)CC1` stands “inactive”.
For the compound `CN(Cc1ccco1)c1ncncc1-c1ccoc1`, the Potency entry was “inactive”.

Source of the values: PubChem BioAssay (NCATS).
